# Data taken from paper PMC12820563, “FoxP3 forms a head-to-head dimer in vivo and stabilizes its multimerization on adjacent microsatellites”.
# The full ranking holds about 16,000 sequences; the median of “rpm ratio (pull-down/input)” is about 0.94, and the highest 2% start at about 1.7. This excerpt belongs to a sample that is enriched for the highest values.
# Molecular target: T1, MBP-FoxP1dN (Mus musculus, UniProt P58462 326-579)
# T1 sequence: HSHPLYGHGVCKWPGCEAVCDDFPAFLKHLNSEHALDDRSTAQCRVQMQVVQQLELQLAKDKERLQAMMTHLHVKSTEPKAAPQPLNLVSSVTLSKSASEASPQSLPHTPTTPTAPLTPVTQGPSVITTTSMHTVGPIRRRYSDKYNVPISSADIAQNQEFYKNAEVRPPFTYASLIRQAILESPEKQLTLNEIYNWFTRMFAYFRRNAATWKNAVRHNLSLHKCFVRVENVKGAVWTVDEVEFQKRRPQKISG
# Test: PD-seq (MBP pull-down with sequencing); 20 mM Tris-HCl pH 7.5, 100 mM NaCl, 1.5 mM MgCl2, 0.4 uM protein, 0.1 uM dsDNA library, 30 min, room temperature, amylose pull-down; high values mean tight binding
# Conditions: protein: recombinant; tags: His6-MBP; chain copies: 2; dsDNA, one strand shown
# Procedure, shortened: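 A fragment of mouse FoxP3 or FoxP1 without its N-terminus, carrying a His6-MBP tag and produced in E. coli, was combined at 0.4 µM with a 0.1 µM degenerate double-stranded DNA library filled in with Klenow. The mixture sat for 30 min at room temperature in Tris pH 7.5 buffer containing NaCl and MgCl2. Protein–DNA complexes were captured on amylose resin, washed three times, and the DNA was freed with proteinase K, barcoded by PCR and sequenced on Illumina. Binding is expressed as reads-per-million enrichment of pull-down over input, with replicates pooled.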
row,Sequence,binding signal
1,GATGATTGTTCTCCCAGCTGATGAATTTGCTTTTTCGAGTAAACAAATTTTCCTAATCTTTCTGTTCAAGCGCCATCTAC,1.21 RPM ratio (pull-down/input)
2,GATGATTGTTCTCCCAGCTGATGAATTGCTATTATCGAGTAAACAAATTTTCCTAATCTTTCTGTTCAAGCGCCATCTAC,1.8 RPM ratio (pull-down/input)
3,GATGATTGTTCTCCCAGCTGATGAATTATTTCTATCGAGTAAACAAATTTTCCTAATCTTTCTGTTCAAGCGCCATCTAC,1.13 RPM ratio (pull-down/input)
4,GATGATTGTTCTCCCAGCTGATGAATTATCCCTGTCGAGTAAACAAATTTTCCTAATCTTTCTGTTCAAGCGCCATCTAC,0.907 RPM ratio (pull-down/input)
5,GATGATTGTTCTCCCAGCTGATGAATTGTGTTGATCGAGTAAACAAATTTTCCTAATCTTTCTGTTCAAGCGCCATCTAC,2.46 RPM ratio (pull-down/input)
6,GATGATTGTTCTCCCAGCTGATGAATTACCAATTTCGAGTAAACAAATTTTCCTAATCTTTCTGTTCAAGCGCCATCTAC,1.13 RPM ratio (pull-down/input)
7,GATGATTGTTCTCCCAGCTGATGAATTTGCAATATCGAGTAAACAAATTTTCCTAATCTTTCTGTTCAAGCGCCATCTAC,1.34 RPM ratio (pull-down/input)
8,GATGATTGTTCTCCCAGCTGATGAATTTCGCATGTCGAGTAAACAAATTTTCCTAATCTTTCTGTTCAAGCGCCATCTAC,0.944 RPM ratio (pull-down/input)
9,GATGATTGTTCTCCCAGCTGATGAATTACAGTGTTCGAGTAAACAAATTTTCCTAATCTTTCTGTTCAAGCGCCATCTAC,1.16 RPM ratio (pull-down/input)
10,GATGATTGTTCTCCCAGCTGATGAATTGATTGTATCGAGTAAACAAATTTTCCTAATCTTTCTGTTCAAGCGCCATCTAC,1.54 RPM ratio (pull-down/input)
11,GATGATTGTTCTCCCAGCTGATGAATTCTAGTGGTCGAGTAAACAAATTTTCCTAATCTTTCTGTTCAAGCGCCATCTAC,0.86 RPM ratio (pull-down/input)
12,GATGATTGTTCTCCCAGCTGATGAATTACACAAATCGAGTAAACAAATTTTCCTAATCTTTCTGTTCAAGCGCCATCTAC,1.77 RPM ratio (pull-down/input)
13,GATGATTGTTCTCCCAGCTGATGAATTACCGTGGTCGAGTAAACAAATTTTCCTAATCTTTCTGTTCAAGCGCCATCTAC,0.89 RPM ratio (pull-down/input)
14,GATGATTGTTCTCCCAGCTGATGAATTTATCTGATCGAGTAAACAAATTTTCCTAATCTTTCTGTTCAAGCGCCATCTAC,1.07 RPM ratio (pull-down/input)
15,GATGATTGTTCTCCCAGCTGATGAATTGGCTAAGTCGAGTAAACAAATTTTCCTAATCTTTCTGTTCAAGCGCCATCTAC,0.879 RPM ratio (pull-down/input)
16,GATGATTGTTCTCCCAGCTGATGAATTGGTTGGTTCGAGTAAACAAATTTTCCTAATCTTTCTGTTCAAGCGCCATCTAC,1 RPM ratio (pull-down/input)
17,GATGATTGTTCTCCCAGCTGATGAATTTGGTGTTTCGAGTAAACAAATTTTCCTAATCTTTCTGTTCAAGCGCCATCTAC,1.12 RPM ratio (pull-down/input)

row,Sequence,binding signal
1,GATGATTGTTCTCCCAGCTGATGAATTAATAACATCGAGTAAACAAATTTTCCTAATCTTTCTGTTCAAGCGCCATCTAC,2.02 RPM ratio (pull-down/input)
2,GATGATTGTTCTCCCAGCTGATGAATTTGCGATCTCGAGTAAACAAATTTTCCTAATCTTTCTGTTCAAGCGCCATCTAC,0.924 RPM ratio (pull-down/input)
3,GATGATTGTTCTCCCAGCTGATGAATTTACAACATCGAGTAAACAAATTTTCCTAATCTTTCTGTTCAAGCGCCATCTAC,1.67 RPM ratio (pull-down/input)
4,GATGATTGTTCTCCCAGCTGATGAATTAGCCGTATCGAGTAAACAAATTTTCCTAATCTTTCTGTTCAAGCGCCATCTAC,0.934 RPM ratio (pull-down/input)
5,GATGATTGTTCTCCCAGCTGATGAATTTTCAACATCGAGTAAACAAATTTTCCTAATCTTTCTGTTCAAGCGCCATCTAC,1.14 RPM ratio (pull-down/input)
6,GATGATTGTTCTCCCAGCTGATGAATTTATTGTGTCGAGTAAACAAATTTTCCTAATCTTTCTGTTCAAGCGCCATCTAC,1.88 RPM ratio (pull-down/input)
7,GATGATTGTTCTCCCAGCTGATGAATTGTTTCTGTCGAGTAAACAAATTTTCCTAATCTTTCTGTTCAAGCGCCATCTAC,1.25 RPM ratio (pull-down/input)
8,GATGATTGTTCTCCCAGCTGATGAATTCCGGGATTCGAGTAAACAAATTTTCCTAATCTTTCTGTTCAAGCGCCATCTAC,0.754 RPM ratio (pull-down/input)
9,GATGATTGTTCTCCCAGCTGATGAATTCAGGGCTTCGAGTAAACAAATTTTCCTAATCTTTCTGTTCAAGCGCCATCTAC,0.881 RPM ratio (pull-down/input)
10,GATGATTGTTCTCCCAGCTGATGAATTTGTTGCTTCGAGTAAACAAATTTTCCTAATCTTTCTGTTCAAGCGCCATCTAC,1.54 RPM ratio (pull-down/input)
11,GATGATTGTTCTCCCAGCTGATGAATTGTGCCTATCGAGTAAACAAATTTTCCTAATCTTTCTGTTCAAGCGCCATCTAC,1.09 RPM ratio (pull-down/input)
12,GATGATTGTTCTCCCAGCTGATGAATTAATGTCCTCGAGTAAACAAATTTTCCTAATCTTTCTGTTCAAGCGCCATCTAC,0.913 RPM ratio (pull-down/input)
13,GATGATTGTTCTCCCAGCTGATGAATTGCCGTGCTCGAGTAAACAAATTTTCCTAATCTTTCTGTTCAAGCGCCATCTAC,0.904 RPM ratio (pull-down/input)
14,GATGATTGTTCTCCCAGCTGATGAATTTGTCTATTCGAGTAAACAAATTTTCCTAATCTTTCTGTTCAAGCGCCATCTAC,1.28 RPM ratio (pull-down/input)
15,GATGATTGTTCTCCCAGCTGATGAATTACTTTGCTCGAGTAAACAAATTTTCCTAATCTTTCTGTTCAAGCGCCATCTAC,1.02 RPM ratio (pull-down/input)
16,GATGATTGTTCTCCCAGCTGATGAATTTACCCCGTCGAGTAAACAAATTTTCCTAATCTTTCTGTTCAAGCGCCATCTAC,1.07 RPM ratio (pull-down/input)
